Test results reported in PubChem BioAssay (NCATS).
Inconclusive results are not listed. Unmarked numbers belong to inactive results. Calls come from the whole dose curve; as a rule, active = well fitted cell-killing curve with a large enough effect; inconclusive = small, poorly fitted or top-dose-only effect; inactive = no such curve, though single readings can be large or run the other way.

Assay: qHTS of pediatric cancer cell lines to identify multiple opportunities for drug repurposing: Primary screen for A673 cells (AID 1347092); note: nearly all actives have a fitted effect of over 45% in size
Conditions: A673 Ewing sarcoma viability, CellTiter-Glo ATP luminescence, 48 h; series mostly up to 46 µM; activity change, negative = cytotoxic: at the top concentration
In short: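 Luminescence from CellTiter-Glo, taken after 15 min at room temperature, served as the proxy for metabolically active cells following 48 h treatment. Both potency and efficacy were taken from curves fitted to the titration data.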
% is set by controls: 0 for no effect and ±100 for the full control effect.

Row | SMILES | activity change, negative = cytotoxic
1 | COc1ccc2c(c1)c(CC(=O)OC/C=C(\C)CC/C=C(\C)CCC=C(C)C)c(C)n2C(=O)c1ccc(Cl)cc1 | 0.708%
2 | CC(C)(C)c1ccc(C(=O)CCCCl)cc1 | -15.2%
3 | CC[N+]1(CC)CCC(=C(c2ccccc2)c2ccccc2)C1C (centres undefined) | -26.2%
4 | CC(=O)O[C@H]1CC[C@@]2(C)C(=CC[C@@H]3[C@@H]2CC[C@]2(C)C(C(C)=O)=CC[C@@H]32)C1 | 8.88%
5 | CCCCOC(=O)CCCCCCCCC(=O)OCCCC | -0.693%
6 | CC1(C)O[C@@H]2C[C@H]3[C@@H]4C[C@H](F)C5=CC(=O)C=C[C@]5(C)[C@@]4(F)[C@@H](O)C[C@]3(C)[C@]2(C(=O)CO)O1 | -2.95%
7 | CC(NN)c1ccccc1 (centres undefined) | -2.55% [at 16.1 µM]
8 | CO/N=C(\C(=O)O)c1csc(NC(=O)CCl)n1 | -0.135%
9 | CCN1CCN(C(=O)N[C@@H](C(=O)N[C@@H]2C(=O)N3[C@@H]2SC(C)(C)[C@H]3C(=O)O)c2ccccc2)C(=O)C1=O | 4.87%
10 | CC(=O)N(c1onc(C)c1C)S(=O)(=O)c1ccc(N)cc1 | 4.64%
11 | C[C@H]1C[C@@H]2[C@H]([C@@H](O)C[C@@]3(C)[C@H]2CC[C@]3(O)C(=O)CO)[C@@]2(C)C=CC(=O)C=C12 | 6.46%
12 | CCC1(c2cnc[nH]2)Cc2ccccc2C1 | -34.2%
13 | COC(=O)C1=C(C)NC(C)=C(C(=O)OCCc2ccc(N3CCN(C(c4ccccc4)c4ccccc4)CC3)cc2)C1c1cccc([N+](=O)[O-])c1 (centres undefined) | 3.49%
14 | OC1(c2ccccc2)CCNCC1 | -10.3%
